Compound activity from PubChem.
Only some compounds are listed: those with a hit (about 21% of all), similar ones and a draw of the others.
Shiga inhibitor: blocks Shiga toxin action in Vero cells. Vero cells, Shiga toxin protein synthesis inhibition reporter. inhibition, % at 38.7 µM. hit rate 9.2% among 290,000. AID 2315; in the data active = inhibition mostly above about 28%, no sharp cut-off; inactive = mostly below about 43%; also: 0% is about no effect
NS1 inh: inhibitors of influenza NS1 protein function | Potency, µM (highest dose often 46.1 µM), inactives show at the highest dose activity, positive = more growth | hit rate 0.4% among 270,000; also: potency is read from the fitted curve at half-maximal effect; actives are rising curves; nearly all actives have a fitted effect of over 50% in size
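Recovery from NS1-induced slow growth read by OD600 in budding yeast switched to galactose assay medium (pH 6.0, -URA) at 1:100 dilution. Compound 23 nl per well; the matching strain lacking NS1 serves as control.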
Pf growth 48h: P. falciparum growth inhibition at 48 hours (one generation); P. falciparum luciferase growth in erythrocytes, 48 h; Potency, µM (highest dose often 28.7 µM), without a hit: at the top dose activity change, negative = inhibition, usual class: inhibitors; hit rate 5.9% among 310,000; active = well fitted inhibition curve with a large enough effect; inconclusive = small, poorly fitted or top-dose-only effect, or another doubt; inactive = no such curve, though single readings can be large or run the other way; also: potency is read from the fitted curve at half-maximal effect; % is scaled to controls: 0 for no effect and ±100 for the full control effect
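Firefly luciferase activity from engineered P. falciparum reports growth; inhibitors lower the luminescent signal. Cultures contained 2% hematocrit erythrocytes at 0.1% final parasitemia.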
Cycloheximide cs: counter-screen for Shiga toxin inhibitors: cycloheximide protein synthesis inhibition | cell reporter, cycloheximide protein synthesis inhibition counterscreen | AID 2314 | max response, % | hit rate 12% among 300,000; in the data active = max response mostly above about 13%, no sharp cut-off; inactive = mostly below about 14%; also: read at 38.3 µM for the half of the compounds with a filed dose; 0% is about no effect
Pf growth 96h: P. falciparum growth inhibition at 96 hour, primary screen for plastid delayed-death inhibitors; P. falciparum luciferase reporter growth, 96 h; Potency, µM (highest dose often 28.7 µM), for inactives: top-dose activity change, negative = inhibition, actives largely listed as inhibitors; hit rate 6.9% among 320,000; AID 504834; active = well fitted inhibition curve with a large enough effect; inconclusive = small, poorly fitted or top-dose-only effect, or another doubt; inactive = no such curve, though single readings can be large or run the other way; also: potency is read from the fitted curve at half-maximal effect; % is scaled to controls: 0 for no effect and ±100 for the full control effect
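P. falciparum expressing integrated firefly luciferase grown in erythrocytes (2% hematocrit, 0.05% parasitemia final) with compounds for 96 hours at 37 C, 5% CO2. Growth inhibition read as loss of luminescence after adding luciferase detection reagent.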
SARS PLP yeast: blocks SARS-CoV papain-like protease in a yeast assay. S. cerevisiae expressing SARS-CoV PLpro, growth rescue. Potency, µM (series often up to 32.9 µM), without a hit: at the highest dose activity, positive = growth rescue, usual class: activators. hit rate 0.19% among 330,000; also: potency is read from the fitted curve at half-maximal effect; 0% is about no effect; nearly all actives have a fitted effect of over 55% in size
Active calls of the source: *; ? = inconclusive; . = not tested or not shown; [ ] = dose if it differs, or a comment. Unless noted, calls follow the shape of the full dose curve.

SMILES	Shiga inhibitor	NS1 inh	Pf growth 48h	Cycloheximide cs	Pf growth 96h	SARS PLP yeast
O=C(N=C1N=C2C=CC=CN2Cc2ccccc21)c1ccc(S(=O)(=O)N2CCCC2)cc1	96.9*	6.1%	19.5%	55.4*	-10.2%	-1.4%
Cc1ccc(NC(=O)CN(C)C(=O)CSc2nnc(C(F)(F)F)n2C)cc1	-9.1	.	20.1%	9.8	45.6%	0.8%
Cc1ccccc1C(=O)NCCCNC(=O)c1ccccn1	-8.2	8.1%	-12.4%	5.2	13.5%	6.7%
Cc1ccc(C(CC(=O)c2ccco2)SCCO)cc1 (stereo not drawn)	71.6*	-5.3%	17.3%	37.6*	8.6%	-4.6%
CCN(CC(=O)NC(=O)NCc1ccccc1)Cc1ccccc1	-6.0	5.2%	24.9%	0.6	10.9%	-6.0%
COc1ccc(-c2noc(C3CCCN(C(=O)CCc4ccccc4)C3)n2)cc1 (stereo not drawn)	22.6	-57.6%	-0.1%	14.5*	206.4%	-15.0%
Oc1cc2c(cc1CN1CCN(c3cccc(C(F)(F)F)c3)CC1)CCC2	-6.7	-2.4%	1.65µM*	-4.9	1.17µM*	-2.1%
COc1ccc(NCC(=O)N/N=C(\C)c2cc3ccccc3o2)cc1	20.3	.	39.0%	15.7*	20.8%	-3.8%
COc1ccccc1CN1CCNC(=O)C1CC(=O)NCCc1cnccn1 (stereo not drawn)	-6.0	-1.6%	39.7%	-2.2	2.7%	-0.9%
O=c1n(Cc2ccccc2)nc2n1-c1ccccc1SC2	49.4*	-6.8%	?	27.7*	7.7%	-1.9%
Cc1nonc1OCCNCc1c(C(=O)N(C)C)nc2ccc(Cl)cn12	12.2	-51.6%	?	-4.6	26.9%	-5.5%
Cc1cc(C)n(-c2nc3ccccc3nc2N2CCN(S(=O)(=O)c3cccc(C#N)c3)CC2)n1	-5.4	14.1%	4.15µM*	-4.0	20.9%	-4.3%
CCCCCCc1nnc(NC(=O)OCC)s1	-4.7	-76.5%	-2.8%	-3.4	-14.1%	-0.3%
O=[N+]([O-])c1cc(C(F)(F)F)cc([N+](=O)[O-])c1N1CCCNCC1	5.2	?	?	-3.9	?	0.6%
CC(C)(C)NC(=O)C(c1cccs1)N(Cc1ccc(F)cc1)C(=O)c1csnn1 (stereo not drawn)	-5.6	-9.3%	9.28µM*	1.2	33.2%	-0.8%
O=C(OCc1nnc(-c2ccccc2)o1)c1ccc2c(c1)OCCO2	45.2*	-41.2%	70.6%	22.2*	104.4%	0.5%
CCCCOC(=O)n1c(SCC(=O)N(CC)CC)nc2ccccc21	-7.1	-66.8%	-21.8%	-0.2	2.62µM*	-0.1%
CCCNC(=S)NNC(=O)c1cc(-c2cccnc2)nc2ccccc12	8.1	9.4%	-2.3%	-1.5	?	2.2%
COc1ccccc1NC(=O)CSc1nnc(CCC(=O)Nc2ccccc2F)n1C	-4.2	-1.2%	0.1%	-2.3	-4.8%	1.6%
CCCCn1c(SCC(=O)Nc2nnc(C)s2)nnc1-c1ccncc1	-5.0	16.8%	38.2%[1.15 µM]	1.9	?	-0.3%
CC(=O)C1C(=O)CC(C)(O)C(C(C)=O)C1c1ccccc1 (stereo not drawn)	3.6	.	3.2%	7.2	92.2%	0.0%
N/C(=N\OC(=O)c1ccc(F)cc1)c1cccc([N+](=O)[O-])c1	56.9*	-30.3%	24.9%	31.1*	-13.1%	-7.4%
O=C1CC(NS(=O)(=O)c2cccnc2)CN1c1ccccc1 (stereo not drawn)	.	.	-14.2%	.	15.8%	-1.1%
O=C(c1ccccc1)N1CC(COc2ccccc2)OC(c2cccnc2)O1 (stereo not drawn)	29.0	-82.9%	7.0%	16.0*	.	-15.9%
CC(C)(C)c1cc(OC(=O)c2ccccc2F)ccc1O	32.8*	-5.9%	4.7%	11.0	-16.4%	-3.0%
SMILES	Shiga inhibitor	NS1 inh	Pf growth 48h	Cycloheximide cs	Pf growth 96h	SARS PLP yeast
CC(=O)Nc1ccc(Sc2ncccc2C(=O)Nc2ccc(F)cc2)cn1	-11.7	4.3%	13.1µM*	-2.4	6.57µM*	-4.3%
C/C(=N/Nc1nc(C)cc(-c2ccccc2)n1)c1ccco1	56.0	0.3%	-26.8%	20.8*	.	-14.4%
O=c1c2ccccc2nc(/C=C/c2ccc(O)c(O)c2)n1-c1ccccc1	9.6	13.0%	?	7.2	-22.0%	-6.2%
CCOC(=O)c1cnc(-n2nc(C)cc2C)nc1Nc1ccc(N(C)C)cc1	12.1	-83.7%	5.22µM*	8.6	3.29µM*	19.6%
Cc1ccc(CCC(=O)Nc2ccc([N+](=O)[O-])cc2)o1	26.3	-16.4%	?	2.0	16.7%	-12.2%
O=C(CSc1ccc(F)cc1)Nc1cccc(S(=O)(=O)N2CCOCC2)c1	.	.	.	.	.	-6.8%
COc1cc(NC(=O)c2nnn(Cc3ccc(SC)cc3)c2N)cc(OC)c1	26.5	-19.3%	.	-0.9	11.7µM*	10.8%
O=C(O)c1ccc(N/N=C/c2ccc(-c3ccc(Cl)cc3Cl)o2)cc1	111.3*	6.7%	66.2%	38.9*	30.2%	-3.5%
CC(C)=N/N=C(\N)SCc1ccccc1	59.6	-5.1%	0.0%	18.6*	51.2%	2.5%
COc1ccc(C(=O)NC2CC2)cc1OC1CCN(Cc2ccccc2)CC1	-9.0	5.5%	-14.5%	0.4	?	3.8%
C=CCN(C(=O)c1csnn1)C(C(=O)NCc1ccc(F)cc1)c1ccccc1 (stereo not drawn)	-4.4	-6.1%	-19.7%	6.5	16.4%	10.9%
CCOC(=O)c1c(S(=O)(=O)NCC(=O)N2CCN(c3ccc(OC)cc3)CC2)c(C)n(C)c1C	-10.2	-1.4%	?	-1.1	?	2.9%
O=C(OCc1nnc(-c2ccccc2)o1)C1=COCCO1	24.6	1.6%	9.5%	21.7*	442.7%	1.3%
CC(C)CC(=O)Nc1c2c(nn1-c1cccc(Cl)c1)CS(=O)C2 (stereo not drawn)	-11.2	6.2%	0.5%[0.00184 µM]	4.2	27.1%	-3.2%
CCCOc1ccc(C(O)(CCN2CCCCC2)c2ccccc2OC)cc1 (stereo not drawn)	-5.9	-3.9%	-23.2%	2.3	15.4%	-0.2%
COc1ccc(S(=O)(=O)NCc2ccc(F)cc2)cc1OC	-12.6	6.1%	15.2%	-0.4	-0.4%	0.6%
N/C(=N\OC(=O)c1cccc(F)c1)c1cccc([N+](=O)[O-])c1	30.5*	-5.3%	24.3%	17.7*	-16.8%	-3.6%
Cc1cccc(-n2ccc(=O)c(C(=O)Nc3ccc(S(=O)(=O)Nc4nccc(C)n4)cc3)n2)c1	-5.5	0.1%	8.7%	-9.1	?	-5.3%
